# Columns and labels:
# [1] = molecular target: Ribosomal protein S6 kinase alpha-6 (Homo sapiens) (UniProt Q9UK32); conditions: at 1 µM;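 note: each value is a mean inhibition of RSK4 from a GSK PKIS panel screen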
# [2] = molecular target: T1, Serine/threonine-protein kinase Sgk1 (Homo sapiens) (UniProt O00141); conditions: at 0.1 µM
# T1 sequence (whole entry): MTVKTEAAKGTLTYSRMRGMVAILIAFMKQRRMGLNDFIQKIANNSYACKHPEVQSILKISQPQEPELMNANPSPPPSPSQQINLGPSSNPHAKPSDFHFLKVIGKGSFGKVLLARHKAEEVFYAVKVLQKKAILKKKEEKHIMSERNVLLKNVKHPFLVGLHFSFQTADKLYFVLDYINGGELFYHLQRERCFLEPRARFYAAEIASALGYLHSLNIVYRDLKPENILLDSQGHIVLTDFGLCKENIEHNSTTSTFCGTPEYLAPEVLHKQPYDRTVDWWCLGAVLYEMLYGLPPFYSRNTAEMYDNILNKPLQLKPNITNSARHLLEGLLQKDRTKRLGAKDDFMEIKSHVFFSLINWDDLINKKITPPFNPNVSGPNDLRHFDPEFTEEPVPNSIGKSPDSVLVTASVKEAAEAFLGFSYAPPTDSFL
# [3] = molecular target: T1, Serine/threonine-protein kinase Sgk1 (Homo sapiens); conditions: at 1 µM
# [4] = molecular target: T2, Serine/threonine-protein kinase Sgk2 (Homo sapiens) (UniProt Q9HBY8); conditions: at 0.1 µM
# T2 sequence (whole entry): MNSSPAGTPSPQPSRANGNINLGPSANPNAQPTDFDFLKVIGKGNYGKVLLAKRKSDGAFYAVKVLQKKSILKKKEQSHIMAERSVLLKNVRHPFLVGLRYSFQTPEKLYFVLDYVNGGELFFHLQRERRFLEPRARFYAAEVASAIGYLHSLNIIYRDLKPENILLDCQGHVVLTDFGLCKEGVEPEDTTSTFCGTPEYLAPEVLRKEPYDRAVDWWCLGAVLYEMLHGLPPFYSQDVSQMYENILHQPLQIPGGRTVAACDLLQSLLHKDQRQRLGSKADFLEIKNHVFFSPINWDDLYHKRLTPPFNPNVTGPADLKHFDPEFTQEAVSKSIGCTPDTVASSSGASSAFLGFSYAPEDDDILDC
# [5] = molecular target: T2, Serine/threonine-protein kinase Sgk2 (Homo sapiens); conditions: at 1 µM
# [6] = molecular target: T3, Serine/threonine-protein kinase Sgk3 (Homo sapiens) (UniProt Q96BR1); conditions: at 0.1 µM
# T3 sequence (whole entry): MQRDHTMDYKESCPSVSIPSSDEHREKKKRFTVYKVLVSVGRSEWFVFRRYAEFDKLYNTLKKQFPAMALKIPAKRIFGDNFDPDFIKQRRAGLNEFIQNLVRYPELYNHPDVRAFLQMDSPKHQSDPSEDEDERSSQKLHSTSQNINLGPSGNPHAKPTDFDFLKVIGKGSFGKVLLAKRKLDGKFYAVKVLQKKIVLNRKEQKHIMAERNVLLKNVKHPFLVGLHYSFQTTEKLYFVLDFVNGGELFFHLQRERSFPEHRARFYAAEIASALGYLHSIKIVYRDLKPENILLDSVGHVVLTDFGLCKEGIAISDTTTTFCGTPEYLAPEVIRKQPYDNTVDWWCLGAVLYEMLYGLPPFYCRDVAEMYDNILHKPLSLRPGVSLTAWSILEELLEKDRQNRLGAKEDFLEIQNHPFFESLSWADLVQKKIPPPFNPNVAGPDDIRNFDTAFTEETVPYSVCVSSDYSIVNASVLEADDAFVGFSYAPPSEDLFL
# [7] = molecular target: T3, Serine/threonine-protein kinase Sgk3 (Homo sapiens); conditions: at 1 µM
# [8] = molecular target: 5'-AMP-activated protein kinase catalytic subunit alpha-1 (Homo sapiens) (UniProt Q13131); conditions: at 0.1 µM
# Sequence of 5'-AMP-activated protein kinase catalytic subunit alpha-1 (Homo sapiens) (Q13131 whole entry, looked up): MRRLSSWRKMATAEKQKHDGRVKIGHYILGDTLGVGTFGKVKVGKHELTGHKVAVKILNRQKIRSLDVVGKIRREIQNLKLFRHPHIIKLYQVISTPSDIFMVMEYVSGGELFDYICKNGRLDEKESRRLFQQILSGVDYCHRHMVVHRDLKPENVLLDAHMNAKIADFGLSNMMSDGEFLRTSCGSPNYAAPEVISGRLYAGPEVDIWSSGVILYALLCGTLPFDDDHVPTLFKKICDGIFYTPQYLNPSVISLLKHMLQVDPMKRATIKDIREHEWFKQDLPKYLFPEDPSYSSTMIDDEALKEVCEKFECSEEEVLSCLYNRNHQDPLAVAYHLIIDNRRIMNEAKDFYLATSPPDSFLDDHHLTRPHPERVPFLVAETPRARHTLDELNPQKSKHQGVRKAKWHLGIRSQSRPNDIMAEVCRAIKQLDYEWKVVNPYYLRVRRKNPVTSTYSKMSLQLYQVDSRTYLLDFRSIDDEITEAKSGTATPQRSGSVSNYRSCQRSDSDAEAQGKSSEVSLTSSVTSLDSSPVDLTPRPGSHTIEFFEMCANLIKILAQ
# [9] = molecular target: 5'-AMP-activated protein kinase catalytic subunit alpha-1 (Homo sapiens) (UniProt Q13131); conditions: at 1 µM
# [10] = molecular target: 5'-AMP-activated protein kinase catalytic subunit alpha-2 (Homo sapiens) (UniProt P54646); conditions: at 0.1 µM
# Sequence of 5'-AMP-activated protein kinase catalytic subunit alpha-2 (Homo sapiens) (P54646 whole entry, looked up): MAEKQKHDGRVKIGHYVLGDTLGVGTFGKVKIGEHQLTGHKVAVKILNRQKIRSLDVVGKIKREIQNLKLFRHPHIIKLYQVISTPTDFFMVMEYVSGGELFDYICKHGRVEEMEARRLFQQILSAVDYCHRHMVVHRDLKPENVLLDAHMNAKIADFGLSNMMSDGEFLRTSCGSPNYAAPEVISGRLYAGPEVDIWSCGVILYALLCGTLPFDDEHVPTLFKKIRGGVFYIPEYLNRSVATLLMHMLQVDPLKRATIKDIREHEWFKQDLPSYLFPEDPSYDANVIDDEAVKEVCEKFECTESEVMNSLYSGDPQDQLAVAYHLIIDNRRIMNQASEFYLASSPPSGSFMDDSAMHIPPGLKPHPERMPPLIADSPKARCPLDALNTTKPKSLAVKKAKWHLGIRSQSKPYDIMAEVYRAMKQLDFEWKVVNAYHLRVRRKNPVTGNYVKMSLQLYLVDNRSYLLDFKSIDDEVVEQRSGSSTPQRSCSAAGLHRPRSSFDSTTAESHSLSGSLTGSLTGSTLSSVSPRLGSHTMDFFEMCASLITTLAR
# [11] = molecular target: 5'-AMP-activated protein kinase catalytic subunit alpha-2 (Homo sapiens) (UniProt P54646); conditions: at 1 µM
# [12] = molecular target: T4, NUAK family SNF1-like kinase 1 (Homo sapiens) (UniProt O60285); conditions: at 0.1 µM
# T4 sequence (whole entry): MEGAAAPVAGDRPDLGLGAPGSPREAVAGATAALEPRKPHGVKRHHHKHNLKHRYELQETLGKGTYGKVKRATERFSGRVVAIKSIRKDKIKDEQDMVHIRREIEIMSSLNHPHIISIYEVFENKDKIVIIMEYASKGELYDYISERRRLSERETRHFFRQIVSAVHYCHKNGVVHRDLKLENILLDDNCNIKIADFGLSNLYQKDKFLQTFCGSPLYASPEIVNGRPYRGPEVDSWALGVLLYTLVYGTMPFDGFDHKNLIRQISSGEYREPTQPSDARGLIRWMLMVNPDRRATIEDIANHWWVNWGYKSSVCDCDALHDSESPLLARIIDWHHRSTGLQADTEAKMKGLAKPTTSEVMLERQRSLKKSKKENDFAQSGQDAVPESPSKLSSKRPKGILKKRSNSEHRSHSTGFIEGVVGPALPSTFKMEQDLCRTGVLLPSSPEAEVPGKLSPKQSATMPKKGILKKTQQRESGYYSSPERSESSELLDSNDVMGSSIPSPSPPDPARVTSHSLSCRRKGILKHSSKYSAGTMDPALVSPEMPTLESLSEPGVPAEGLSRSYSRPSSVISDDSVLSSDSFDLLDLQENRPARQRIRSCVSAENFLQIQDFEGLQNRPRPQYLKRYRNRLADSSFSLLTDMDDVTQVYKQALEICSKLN
# [13] = molecular target: T4, NUAK family SNF1-like kinase 1 (Homo sapiens); conditions: at 1 µM
# [14] = molecular target: T5, Serine/threonine-protein kinase BRSK1 (Homo sapiens) (UniProt Q8TDC3); conditions: at 0.1 µM
# T5 sequence (whole entry): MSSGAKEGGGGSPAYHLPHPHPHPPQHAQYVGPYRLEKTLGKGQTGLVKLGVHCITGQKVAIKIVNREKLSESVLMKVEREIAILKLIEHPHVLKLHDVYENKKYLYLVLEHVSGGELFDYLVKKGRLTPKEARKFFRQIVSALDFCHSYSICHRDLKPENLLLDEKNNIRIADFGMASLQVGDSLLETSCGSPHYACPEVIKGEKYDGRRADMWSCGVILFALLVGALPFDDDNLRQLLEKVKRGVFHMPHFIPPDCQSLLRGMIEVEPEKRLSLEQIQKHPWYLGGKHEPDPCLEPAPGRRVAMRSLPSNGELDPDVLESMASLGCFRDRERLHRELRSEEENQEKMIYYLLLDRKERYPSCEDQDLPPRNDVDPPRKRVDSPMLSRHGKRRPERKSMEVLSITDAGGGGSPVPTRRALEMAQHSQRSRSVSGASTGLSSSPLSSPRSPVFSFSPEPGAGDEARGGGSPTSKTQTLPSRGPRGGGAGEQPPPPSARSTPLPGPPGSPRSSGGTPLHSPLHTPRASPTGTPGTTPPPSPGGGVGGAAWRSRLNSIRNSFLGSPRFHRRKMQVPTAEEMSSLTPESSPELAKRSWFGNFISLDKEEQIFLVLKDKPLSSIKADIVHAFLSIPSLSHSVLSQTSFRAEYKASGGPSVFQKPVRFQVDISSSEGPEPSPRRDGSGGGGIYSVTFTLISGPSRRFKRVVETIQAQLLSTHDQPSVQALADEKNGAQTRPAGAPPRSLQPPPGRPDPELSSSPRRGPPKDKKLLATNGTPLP
# [15] = molecular target: T5, Serine/threonine-protein kinase BRSK1 (Homo sapiens); conditions: at 1 µM
# [16] = molecular target: T6, Serine/threonine-protein kinase BRSK2 (Homo sapiens) (UniProt Q8IWQ3); conditions: at 0.1 µM
# T6 sequence (whole entry): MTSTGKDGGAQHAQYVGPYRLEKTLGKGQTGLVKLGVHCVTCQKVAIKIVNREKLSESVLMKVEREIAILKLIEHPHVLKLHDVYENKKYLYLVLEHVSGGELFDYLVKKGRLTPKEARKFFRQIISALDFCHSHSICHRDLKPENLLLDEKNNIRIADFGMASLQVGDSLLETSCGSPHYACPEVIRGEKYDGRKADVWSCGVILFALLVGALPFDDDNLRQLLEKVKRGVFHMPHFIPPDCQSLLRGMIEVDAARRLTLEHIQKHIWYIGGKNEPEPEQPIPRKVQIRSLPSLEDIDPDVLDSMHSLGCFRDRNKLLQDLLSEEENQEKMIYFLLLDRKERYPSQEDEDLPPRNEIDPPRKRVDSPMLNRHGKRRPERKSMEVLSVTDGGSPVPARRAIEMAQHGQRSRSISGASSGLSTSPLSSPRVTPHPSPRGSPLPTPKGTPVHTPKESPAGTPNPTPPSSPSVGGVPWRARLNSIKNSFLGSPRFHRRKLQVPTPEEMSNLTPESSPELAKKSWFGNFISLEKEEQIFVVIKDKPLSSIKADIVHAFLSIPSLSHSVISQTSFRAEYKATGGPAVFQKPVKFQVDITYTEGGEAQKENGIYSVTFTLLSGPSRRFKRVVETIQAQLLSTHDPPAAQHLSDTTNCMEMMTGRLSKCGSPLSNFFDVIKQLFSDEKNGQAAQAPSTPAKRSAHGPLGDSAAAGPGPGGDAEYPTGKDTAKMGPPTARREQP
# [17] = molecular target: T6, Serine/threonine-protein kinase BRSK2 (Homo sapiens); conditions: at 1 µM
# [18] = molecular target: Calcium/calmodulin-dependent protein kinase type 1D (Homo sapiens) (UniProt Q8IU85); conditions: at 0.1 µM
# Sequence of Calcium/calmodulin-dependent protein kinase type 1D (Homo sapiens) (Q8IU85 whole entry, looked up): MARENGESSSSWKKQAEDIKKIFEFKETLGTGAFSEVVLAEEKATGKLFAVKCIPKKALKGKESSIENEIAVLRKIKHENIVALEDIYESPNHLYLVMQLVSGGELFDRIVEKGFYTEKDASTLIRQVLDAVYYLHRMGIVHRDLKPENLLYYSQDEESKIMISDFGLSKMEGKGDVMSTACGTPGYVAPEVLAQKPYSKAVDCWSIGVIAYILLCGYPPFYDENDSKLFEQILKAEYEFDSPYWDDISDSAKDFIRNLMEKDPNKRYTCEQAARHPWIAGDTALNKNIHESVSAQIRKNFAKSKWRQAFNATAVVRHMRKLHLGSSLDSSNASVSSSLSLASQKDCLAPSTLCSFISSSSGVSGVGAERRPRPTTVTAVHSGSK
# [19] = molecular target: Calcium/calmodulin-dependent protein kinase type 1D (Homo sapiens) (UniProt Q8IU85); conditions: at 1 µM
# [20] = molecular target: Calcium/calmodulin-dependent protein kinase type II subunit alpha (Homo sapiens) (UniProt Q9UQM7); conditions: at 0.1 µM;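 note: reported values are averages (mean inhibition of CAMK2A)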
# Sequence of Calcium/calmodulin-dependent protein kinase type II subunit alpha (Homo sapiens) (Q9UQM7 whole entry): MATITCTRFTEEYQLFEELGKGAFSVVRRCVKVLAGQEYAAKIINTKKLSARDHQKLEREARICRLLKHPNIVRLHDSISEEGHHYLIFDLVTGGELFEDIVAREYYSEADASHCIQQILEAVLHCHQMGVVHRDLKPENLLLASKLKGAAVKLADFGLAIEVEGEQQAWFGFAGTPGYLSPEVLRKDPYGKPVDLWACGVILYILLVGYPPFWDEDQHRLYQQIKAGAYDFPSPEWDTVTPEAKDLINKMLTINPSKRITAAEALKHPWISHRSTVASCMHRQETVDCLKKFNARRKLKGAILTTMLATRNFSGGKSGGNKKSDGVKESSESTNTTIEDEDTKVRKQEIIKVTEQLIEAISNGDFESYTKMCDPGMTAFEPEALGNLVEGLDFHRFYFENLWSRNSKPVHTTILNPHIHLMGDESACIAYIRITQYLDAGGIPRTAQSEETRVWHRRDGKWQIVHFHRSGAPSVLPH
# Sequence of Ribosomal protein S6 kinase alpha-6 (Homo sapiens) (Q9UK32 whole entry): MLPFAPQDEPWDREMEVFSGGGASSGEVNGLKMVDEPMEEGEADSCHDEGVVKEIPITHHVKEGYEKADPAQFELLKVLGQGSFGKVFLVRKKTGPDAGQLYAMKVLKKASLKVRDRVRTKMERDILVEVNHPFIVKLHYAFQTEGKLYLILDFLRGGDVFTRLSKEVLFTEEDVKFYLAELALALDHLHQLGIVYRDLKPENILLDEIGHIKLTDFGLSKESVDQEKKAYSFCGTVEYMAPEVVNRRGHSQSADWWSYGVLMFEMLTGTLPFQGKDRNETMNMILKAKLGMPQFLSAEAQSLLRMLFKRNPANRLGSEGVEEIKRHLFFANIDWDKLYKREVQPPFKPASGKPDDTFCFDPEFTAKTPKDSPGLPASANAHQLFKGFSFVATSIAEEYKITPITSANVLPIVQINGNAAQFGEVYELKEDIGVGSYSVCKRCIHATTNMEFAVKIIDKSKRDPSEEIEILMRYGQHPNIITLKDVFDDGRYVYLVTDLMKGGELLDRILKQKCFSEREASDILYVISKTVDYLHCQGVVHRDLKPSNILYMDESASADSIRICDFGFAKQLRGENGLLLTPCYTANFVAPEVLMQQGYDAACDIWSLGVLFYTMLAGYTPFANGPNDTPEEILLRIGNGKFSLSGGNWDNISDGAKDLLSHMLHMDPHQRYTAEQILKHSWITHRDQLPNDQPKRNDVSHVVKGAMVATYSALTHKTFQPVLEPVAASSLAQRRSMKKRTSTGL
structure (smiles),measurement,setting,value
Fc1cccc(COc2ccc(Nc3ncncc3C#Cc3ccccc3)cc2Cl)c1,inhibition,[1],1.91%
same,inhibition,[2],3.17%
same,inhibition,[3],7.69%
same,inhibition,[4],5.33%
same,inhibition,[5],8.63%
same,inhibition,[6],5.19%
same,inhibition,[7],7.34%
same,inhibition,[8],3.44%
same,inhibition,[9],7.14%
same,inhibition,[10],1.38%
same,inhibition,[11],2.35%
same,inhibition,[12],1.2%
same,inhibition,[13],3.38%
same,inhibition,[14],-0.12%
same,inhibition,[15],3.27%
same,inhibition,[16],0.86%
same,inhibition,[17],4.6%
same,inhibition,[18],-0.31%
same,inhibition,[19],-0.49%
same,inhibition,[20],4.42%

# — ChEMBL document CHEMBL1961873, “Compounds: GSK PKIS; Assays: Nanosyn kinase panel” (2012)
